Reference: publication PMC5540273 (PLoS ONE, 2017)

Experiments:
Conditions in all cases: concentration: 1 μM, replicates: in singlicate; n = 1
[1] = system: FGR
[2] = system: FLT1
[3] = system: FLT3-autoinhibited
[4] = system: FLT3
[5] = system: FLT4
[6] = system: FRK
[7] = system: FYN
[8] = system: GAK
[9] = system: T1, GCN2(Kin.Dom.2,S808G)
T1 construct: gene EIF2AK4

[10] = system: GRK1
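Note: KINOMEscan kinase panel screen.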

SMILES: COc1ccc(-c2cc3c(C)nc(N)nc3n([C@H]3CC[C@H](O)CC3)c2=O)cn1
- %Inh [1]: 0%
- %Inh [2]: 0%
- %Inh [3]: 0%
- %Inh [4]: 0%
- %Inh [5]: 0%
- %Inh [6]: 0%
- %Inh [7]: 0%
- %Inh [8]: 0%
- %Inh [9]: 0%
- %Inh [10]: 0%

SMILES: CN(C)c1cc(-c2ccc3c(N)n[nH]c3c2)nc(N)n1 [GSK2219329]
- %Inh [1]: 19%
- %Inh [2]: 20%
- %Inh [3]: 0%
- %Inh [4]: 0%
- %Inh [5]: 19%
- %Inh [6]: 0%
- %Inh [7]: 11%
- %Inh [8]: 0%
- %Inh [9]: 0%
- %Inh [10]: 0%

SMILES: CCC(=O)c1c(-c2ccccc2)c2cc(Cl)ccc2c(=O)n1Cc1cc(S(C)(=O)=O)n(CC(F)F)n1
- %Inh [1]: 0%
- %Inh [2]: 0%
- %Inh [3]: 0%
- %Inh [4]: 0%
- %Inh [5]: 0%
- %Inh [6]: 0%
- %Inh [7]: 0%
- %Inh [8]: 0%
- %Inh [9]: 0%
- %Inh [10]: 12%

SMILES: Cc1nnc(-c2ccc3ncn(-c4ccc(S(C)=O)cc4)c3c2)o1 (centres unmarked)
- %Inh [1]: 18%
- %Inh [2]: 8%
- %Inh [3]: 0%
- %Inh [4]: 8%
- %Inh [5]: 0%
- %Inh [6]: 0%
- %Inh [7]: 8%
- %Inh [8]: 2%
- %Inh [9]: 19%
- %Inh [10]: 11%

SMILES: CCC(=O)c1c(-c2ccccc2)c2cc(Cl)ccc2c(=O)n1Cc1cc(S(C)(=O)=O)n(CCC(C)(C)O)n1
- %Inh [1]: 11%
- %Inh [2]: 29%
- %Inh [3]: 2%
- %Inh [4]: 0%
- %Inh [5]: 15%
- %Inh [6]: 13%
- %Inh [7]: 10%
- %Inh [8]: 8%
- %Inh [9]: 0%
- %Inh [10]: 8%

SMILES: CCn1c(-c2nonc2N)nc2ccccc21 [SB-693162/GW549034]
- %Inh [1]: 0%
- %Inh [2]: 0%
- %Inh [3]: 52%
- %Inh [4]: 20%
- %Inh [5]: 0%
- %Inh [6]: 0%
- %Inh [7]: 0%
- %Inh [8]: 0%
- %Inh [9]: 24%
- %Inh [10]: 46%

SMILES: COc1cc(Nc2ccnc3ccc(C(F)(F)F)cc23)cc(OC)c1OC [GW577382]
- %Inh [1]: 30%
- %Inh [2]: 9%
- %Inh [3]: 0%
- %Inh [4]: 0%
- %Inh [5]: 3%
- %Inh [6]: 19%
- %Inh [7]: 30%
- %Inh [8]: 86%
- %Inh [9]: 9%
- %Inh [10]: 17%

SMILES: Cc1cc(Nc2nc(-c3cccc(C)n3)nc3ccccc23)ccn1 [GW872411]
- %Inh [1]: 0%
- %Inh [2]: 0%
- %Inh [3]: 0%
- %Inh [4]: 7%
- %Inh [5]: 0%
- %Inh [6]: 0%
- %Inh [7]: 0%
- %Inh [8]: 0%
- %Inh [9]: 0%
- %Inh [10]: 13%

SMILES: CCC(=O)c1c(-c2ccccc2)c2cc(Cl)ccc2c(=O)n1Cc1cc(S(C)(=O)=O)n(CC(N)=O)n1
- %Inh [1]: 0%
- %Inh [2]: 0%
- %Inh [3]: 0%
- %Inh [4]: 0%
- %Inh [5]: 0%
- %Inh [6]: 0%
- %Inh [7]: 0%
- %Inh [8]: 0%
- %Inh [9]: 0%
- %Inh [10]: 24%

SMILES: OCCCNc1nccc(-c2c(-c3cccc(C(F)(F)F)c3)nn3cc(C(F)(F)F)ccc23)n1 [GW630813]
- %Inh [1]: 16%
- %Inh [2]: 24%
- %Inh [3]: 0%
- %Inh [4]: 0%
- %Inh [5]: 12%
- %Inh [6]: 0%
- %Inh [7]: 0%
- %Inh [8]: 8%
- %Inh [9]: 0%
- %Inh [10]: 100%

SMILES: Nc1nccc2scc(-c3ccc4c(c3)CCN4C(=O)Cc3ccccc3)c12 [GSK2576924]
- %Inh [1]: 22%
- %Inh [2]: 22%
- %Inh [3]: 3%
- %Inh [4]: 0%
- %Inh [5]: 21%
- %Inh [6]: 0%
- %Inh [7]: 33%
- %Inh [8]: 0%
- %Inh [9]: 0%
- %Inh [10]: 4%

SMILES: Nc1nc(-c2ccccc2F)c(-c2ccnc3ccccc23)s1 [GW560459]
- %Inh [1]: 7%
- %Inh [2]: 30%
- %Inh [3]: 0%
- %Inh [4]: 25%
- %Inh [5]: 0%
- %Inh [6]: 0%
- %Inh [7]: 39%
- %Inh [8]: 79%
- %Inh [9]: 6%
- %Inh [10]: 0%

SMILES: CCS(=O)c1ccc(-c2coc3ccc(-c4nnc(C)o4)cc23)cc1 (centres unmarked)
- %Inh [1]: 0%
- %Inh [2]: 0%
- %Inh [3]: 0%
- %Inh [4]: 0%
- %Inh [5]: 0%
- %Inh [6]: 5%
- %Inh [7]: 0%
- %Inh [8]: 0%
- %Inh [9]: 0%
- %Inh [10]: 5%

SMILES: COC(=O)c1c(-c2ccccc2)c2cc(Br)ccc2c(=O)n1Cc1ccc(S(C)(=O)=O)cc1
- %Inh [1]: 13%
- %Inh [2]: 0%
- %Inh [3]: 0%
- %Inh [4]: 9%
- %Inh [5]: 1%
- %Inh [6]: 1%
- %Inh [7]: 0%
- %Inh [8]: 9%
- %Inh [9]: 0%
- %Inh [10]: 0%

SMILES: O=C(NCCNc1ccnc(Nc2ccc(F)cc2)n1)Nc1ccc2c(c1)OCO2 [GSK1379882]
- %Inh [1]: 0%
- %Inh [2]: 0%
- %Inh [3]: 12%
- %Inh [4]: 0%
- %Inh [5]: 9%
- %Inh [6]: 0%
- %Inh [7]: 34%
- %Inh [8]: 14%
- %Inh [9]: 0%
- %Inh [10]: 0%

SMILES: Cn1c(=O)c(F)c(Nc2ccc(I)cc2F)c2c(=O)n(OC[C@H](O)CO)cnc21
- %Inh [1]: 32%
- %Inh [2]: 0%
- %Inh [3]: 0%
- %Inh [4]: 0%
- %Inh [5]: 10%
- %Inh [6]: 0%
- %Inh [7]: 14%
- %Inh [8]: 11%
- %Inh [9]: 0%
- %Inh [10]: 9%

SMILES: CCc1ccc(-c2ccc3c(c2)-c2nn(C)cc2S(=O)(=O)N3C)cc1
- %Inh [1]: 0%
- %Inh [2]: 0%
- %Inh [3]: 0%
- %Inh [4]: 30%
- %Inh [5]: 0%
- %Inh [6]: 0%
- %Inh [7]: 5%
- %Inh [8]: 0%
- %Inh [9]: 9%
- %Inh [10]: 12%
